Test [1] can be described thus: qHTS assay to identify small molecule inhibitors of chordoma cells - UCH-1 (AID 1259355). Also: nearly all actives have a fitted effect of over 55% in size. The essentials:
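Screening used approved and investigational drugs in 15-point titration against 800 seeded cells per well. A fixed combination of auranofin with camptothecin, doxorubicin, rubitecan and topotecan followed compound addition, and growth was scored by CellTiter-Glo after 48hr.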
(In qHTS, concentration-response curves come from the screen itself.)

A short description of test [2]: qHTS assay to identify small molecule inhibitors of chordoma cells - UCH-2 (AID 1259356). Also: series mostly up to about 46 µM.
Test [3] in a line: P-glycoprotein substrates identified in KB-8-5-11 adenocarcinoma cell line, qHTS therapeutic library screen (AID 1346987). Also: nearly all actives have a fitted effect of over 65% in size. Also: potency is read from the fitted curve at half-maximal effect. The following applies: outcome: dose series up to 44.5 µM unless noted. Summed up: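 In this qHTS, P-gp-rich KB-8-5-11 cells received library compounds across a concentration range. Viability was quantified by luminescence after 72 h at 37 degree C.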

Test [4] is described as follows: P-glycoprotein substrates identified in KB-3-1 adenocarcinoma cell line, qHTS therapeutic library screen (AID 1346986). Also: nearly all actives have a fitted effect of over 60% in size. To be noted: outcome: dose series up to 44.5 µM unless noted. Summed up: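 Viability by CellTiter-Glo after 72 h compound exposure at 37 degree C, 5% CO2. Cytotoxic call: curve class -1.1 to -2.4, maximum response >50%, AC50 < 10 uM, compared across KB-3-1 and P-gp-overexpressing KB-8-5-11.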

SMILES strings stand for the structures. “And” between values parts separate entries of the source, which are not always exact repeats. Equal entries are not always repeated. Records with an inconclusive call do not appear. Entries that show only a call come without a potency. The source holds several records for some structures; these can differ, active in one and inactive in another. The source made the active and inactive calls. Calls follow the shape of the dose curve; as a rule, active = well fitted curve in the direction sought with a large enough effect; inconclusive = small, poorly fitted or top-dose-only effect, or another doubt; inactive = no such curve, though single readings can be large; an effect the other way counts as inactive or inconclusive.

In the case of `CCOC(=O)c1ncn2c1CN(C)C(=O)c1cc(F)ccc1-2`, the Potency result in test [1] and in test [3] was “inactive” throughout. In addition, the compound was called inactive in test [2].
Turning to `COc1nc(C)nc(Cl)c1NC1=NCCN1`, the Potency entry in test [1] and in test [3] was “inactive” throughout. Besides, the outcome in test [2] was inactive.
As for `O=c1c(-c2ccc(O)cc2)coc2cc(O)cc(O)c12`, the Potency entry in test [1] and in test [3] was “inactive” in each case. Also, the outcome in test [4] was inactive.
`CCc1cccc2c3c([nH]c12)C(CC)(CC(=O)O)OCC3` (centres undefined): the Potency result in test [1] and in test [3] was “inactive” throughout. The call in test [2] was inactive.
Turning to `Nc1nc2c(ncn2COC(CO)CO)c(=O)[nH]1`, the Potency entry in test [1] is “inactive”. Besides, in test [2], the result was inactive. Also, the Potency result in test [3] was “inactive and 16.6 µM (active)”.
Consider `CCOC(=O)C(C)(C)Oc1ccc(Cl)cc1`, for which the Potency entry in test [1] and in test [3] was “inactive” in each case. Further, the result in test [2] was inactive.
In the case of `CC(C(=O)O)c1cccc(C(=O)c2ccccc2)c1` (centres undefined), the Potency entry in test [1] and in test [3] was “inactive” each time. Further, the call in test [2] was inactive.
In the case of `NC(=O)NO`, the Potency entry in test [1] is “inactive”. In test [2], the compound was called inactive. The Potency entry in test [3] is “inactive and 1.66 µM (active)”.
`NCCS(=O)(=O)O`: the Potency entry in test [1] and in test [3] was “inactive” each time. For the same compound, in test [2], the outcome was inactive.
`O=C1Cc2cc(CCN3CCN(c4nsc5ccccc45)CC3)c(Cl)cc2N1`: the Potency entry in test [1] and in test [3] was “inactive” throughout. Moreover, the outcome in test [2] was inactive.
`CCC1(C)CC(=O)NC1=O` (centres undefined): the Potency entry in test [1] and in test [3] was “inactive” throughout. Moreover, in test [2], the outcome was inactive.
With `COc1cc2nc(N3CCN(C(=O)C4COc5ccccc5O4)CC3)nc(N)c2cc1OC` (centres undefined), the Potency result in test [1] and in test [3] was “inactive” throughout. Further, the call in test [2] was inactive.
As for `Clc1ccccc1C(c1ccccc1)(c1ccccc1)n1ccnc1`, the Potency entry in test [1] was “inactive”. The call in test [2] was inactive. For the same compound, in test [3], the Potency is 9.88 µM (active).
Consider `C[C@@H]1CC(=O)NN=C1c1ccc(NN=C(C#N)C#N)cc1`, for which the Potency entry in test [1] and in test [3] was “inactive” throughout. For the same compound, the result in test [2] was inactive.
For the compound `NC12CC3CC(CC(C3)C1)C2`, the Potency entry in test [1] and in test [3] was “inactive” each time. For the same compound, the compound was classed as inactive in test [2].
`CN(CCOc1ccc(NS(C)(=O)=O)cc1)CCc1ccc(NS(C)(=O)=O)cc1`: the Potency result in test [1] and in test [3] was “inactive” throughout. Moreover, the compound was classed as inactive in test [2].
`C[C@](N)(Cc1ccc(O)c(O)c1)C(=O)O`: the Potency result in test [1] and in test [3] was “inactive” in each case. The compound was classed as inactive in test [2].
Regarding `O=C(C1CCCCC1)N1CC(=O)N2CCc3ccccc3C2C1` (centres undefined), the Potency result in test [1] and in test [3] was “inactive” throughout. Moreover, the call in test [2] was inactive.
On to `NCCCCCC(=O)O`, for which the Potency result in test [1] and in test [3] was “inactive” throughout. For the same compound, the outcome in test [2] was inactive.
Regarding `COc1ccc(C2CNC(=O)C2)cc1OC1CCCC1` (centres undefined), the Potency entry in test [1] and in test [3] was “inactive” each time. Also, the outcome in test [2] was inactive.
Turning to `CNCCCC12CCC(c3ccccc31)c1ccccc12`, in test [1], the Potency result is “inactive”. Moreover, the call in test [2] was inactive. Moreover, the Potency in test [3] was 20.9 µM (active).
Consider `CCOC(=O)Nc1ccc(NCc2ccc(F)cc2)nc1N`, for which the Potency entry in test [1] and in test [3] was “inactive” each time. Further, in test [2], the compound was classed as inactive.
`CC(=O)OCC(CCn1cnc2cnc(N)nc21)COC(C)=O`: the Potency result in test [1] and in test [3] was “inactive” each time. For the same compound, in test [2], the call was inactive.
Regarding `COc1ccccc1OCC(O)CN1CCN(CC(=O)Nc2c(C)cccc2C)CC1` (centres undefined), the Potency entry in test [1] and in test [3] was “inactive” in each case. Further, in test [2], the outcome was inactive.
As for `Cc1cnc(C(=O)NCCc2ccc(S(=O)(=O)NC(=O)NC3CCCCC3)cc2)cn1`, the Potency result in test [1] and in test [3] was “inactive” in each case. In addition, the compound was called inactive in test [2].
With `CN(C)c1nc(N(C)C)nc(N(C)C)n1`, the Potency result in test [1] and in test [3] was “inactive” in each case. Moreover, in test [2], the call was inactive.
`O=C(c1ccc(F)cc1)C1CCN(CCn2c(=O)[nH]c3ccccc3c2=O)CC1`: the Potency result in test [1] and in test [3] was “inactive” in each case. The compound was classed as inactive in test [2].
For `O=C(CCCN1CCC(O)(c2ccc(Cl)cc2)CC1)c1ccc(F)cc1`, the Potency result in test [1] was “inactive”. Also, the compound was classed as inactive in test [2]. The Potency in test [3] is 18.4 µM (active).
In the case of `Cn1c(=O)c2[nH]cnc2n(C)c1=O`, the Potency entry in test [1] and in test [3] was “inactive” in each case. Also, the compound was called inactive in test [2].
As to `CC(C)NCC(O)c1ccc(O)c(O)c1` (centres undefined), the Potency result in test [1] and in test [3] was “inactive” throughout. Further, in test [2], the compound was called inactive.
Consider `NC(=O)OCC(COC(N)=O)c1ccccc1`, for which the Potency entry in test [1] and in test [3] was “inactive” in each case. For the same compound, the compound was classed as inactive in test [2].
On to `CN1C(C(=O)Nc2ccccn2)=C(O)c2ccccc2S1(=O)=O`, for which the Potency entry in test [1] and in test [3] was “inactive” throughout. The call in test [2] was inactive.
Consider `CCC1(c2ccccc2)C(=O)NCNC1=O`, for which the result in test [2] was inactive. Also, the Potency entry in test [3] is “inactive”.
Turning to `CCN1CCCC1CNC(=O)c1cc(S(=O)(=O)CC)c(N)cc1OC` (centres undefined), the Potency result in test [3] is “inactive”.
`CN(C)CCCN1c2ccccc2CCc2ccc(Cl)cc21`: the call in test [2] was inactive. Also, in test [3], the Potency was 20.9 µM (active).
Turning to `Nc1ccn([C@H]2CC[C@@H](CO)O2)c(=O)n1`, in test [4], the outcome was inactive. For the same compound, in test [3], the Potency result is “inactive”.
Consider `COc1ccc2c(c1)c(CC(=O)O)c(C)n2C(=O)c1ccc(Cl)cc1`, for which the Potency entry in test [3] was “inactive”.
In the case of `COc1cc2nc(N3CCN(C(=O)c4ccco4)CC3)nc(N)c2cc1OC`, the Potency entry in test [3] is “inactive”.
For the compound `CN1CCN(CCCN2c3ccccc3Sc3ccc(Cl)cc32)CC1`, the Potency in test [3] was 23.5 µM (active).
On to `CN1CCN(C2=Nc3cc(Cl)ccc3Nc3ccccc32)CC1`, for which the compound was classed as inactive in test [2].
Same read-out and setting: in the case of `CC(CCc1ccc(O)cc1)NCCc1ccc(O)c(O)c1` (centres undefined) it was “inactive”.
Turning to `CN1C2CCC1CC(OC(=O)C(CO)c1ccccc1)C2` (centres undefined), in test [3], the Potency result is “inactive”.
Turning to `Clc1ccc2nsnc2c1NC1=NCCN1`, the call in test [2] was inactive. The Potency entry in test [3] was “inactive”.
With `COC(=O)Nc1nc2ccc(C(=O)c3cccs3)cc2[nH]1`, in test [2], the compound was classed as inactive. For the same compound, the Potency in test [3] is 6.6 nM (active) and 326 nM (active).
With `COc1ccc2[nH]cc(CCNC(C)=O)c2c1`, in test [2], the call was inactive. Besides, the Potency entry in test [3] is “inactive”.
Consider `CC#C[C@]1(O)CC[C@H]2[C@@H]3CCC4=CC(=O)CCC4=C3[C@@H](c3ccc(N(C)C)cc3)C[C@@]21C`, for which the result in test [2] was inactive. Further, the Potency in test [3] is 23.1 µM (active).
As for `COc1cc2c(c(OC)c1OC)-c1ccc(OC)c(=O)cc1[C@@H](NC(C)=O)CC2`, the call in test [2] was inactive. For the same compound, the Potency in test [3] is 23.1 µM (active) and 132 nM (active).
